# Source: PubChem (several laboratories)
# Compounds with a hit are over-represented: about 1.3% of the library has one in this group of screens.
# SRC1 inh: inhibitors of human steroid receptor coactivator 1 (SRC1) | HEK293 GAL4-SRC1 luciferase reporter, luminescence | inhibition, % at 3.6 µM | hit rate 0.12% among 360,000;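 active = inhibition above the campaign mean plus 3 SD, with each screening campaign given its own cutoff, cut at about 60% in these data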
# SRC3 inh: inhibits human SRC3 coactivator. inhibition, % at 3.6 µM. hit rate 0.17% among 360,000. HEK293 GAL4-SRC3 luciferase reporter, luminescence. AID 588352. Q9Y6Q9;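 active = inhibition above a per-campaign cutoff, the mean of all compounds plus 3 SD, cut at about 60% in these data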;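 also: higher means less SRC3-driven luciferase light from the GAL4 reporter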
# LRH-1 inv ag: NR5A2 inverse agonism in reporter assay; HEK293T StAR-luciferase reporter, LRH-1 transfected, 24 h; inhibition, % at 3.6 µM; hit rate 0.13% among 360,000;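 active = inhibition above the mean inhibition of all tested compounds plus 3 SD, cut at about 73% in these data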
# Gli-Sufu block: blocks Gli-Sufu signaling in a luciferase reporter. Sufu-KO-LIGHT fibroblasts, Gli luciferase reporter luminescence. hit rate 0.74% among 340,000. inhibition, % at 5 µM;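 active = inhibition above about 55%, limit read from the data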
# NR2F2 inh: inhibitors of human COUP-TFII (NR2F2); P24468; inhibition, % at 8.6 µM; HEK293T NGFI-A luciferase reporter, luminescence; hit rate 0.7% among 370,000;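 active = inhibition above a per-plate cutoff, mean inhibition of test wells between control levels plus 3 SD, cut at about 38% in these data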;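 also: cells cotransfected with COUP-TFII expression vector driving the NGFI-A reporter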
# Target sequence (P24468 whole entry, looked up): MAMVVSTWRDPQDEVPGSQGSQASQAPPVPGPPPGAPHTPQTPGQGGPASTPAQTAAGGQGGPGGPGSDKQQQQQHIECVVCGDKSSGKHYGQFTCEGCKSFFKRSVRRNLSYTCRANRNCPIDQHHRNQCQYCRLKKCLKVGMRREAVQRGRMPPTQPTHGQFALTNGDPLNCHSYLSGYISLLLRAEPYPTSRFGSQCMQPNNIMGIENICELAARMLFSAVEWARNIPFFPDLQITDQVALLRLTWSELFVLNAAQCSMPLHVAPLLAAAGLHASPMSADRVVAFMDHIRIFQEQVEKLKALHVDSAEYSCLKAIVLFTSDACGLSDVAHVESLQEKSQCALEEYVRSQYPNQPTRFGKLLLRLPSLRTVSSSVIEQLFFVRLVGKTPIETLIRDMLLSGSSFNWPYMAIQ
# SRC2 inh: human SRC2 (NCOA2) inhibition; AID 651957; HEK293 GAL4-SRC2 luciferase reporter, luminescence; Q15596; inhibition, % at 9 µM; hit rate 0.17% among 370,000;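 active = inhibition above the mean inhibition of all tested compounds plus 3 SD, set per campaign, cut at about 52% in these data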
# Gal4-VP16 ctr: VP16 inhibition counter-screen for COUP-TFII; shares compounds with NR2F2 inh; HEK293 Gal4-VP16 luciferase reporter, luminescence; inhibition, % at 8.5 µM; hit rate 25% among 2,500; AID 687007; in the data active = inhibition above about 13%
# NR2F2 inh conf: COUP-TFII (NR2F2) inhibition, confirmation assay; shares compounds with NR2F2 inh; HEK293 NGFI-A luciferase reporter, luminescence; inhibition, % at 8.5 µM; hit rate 45% among 2,500; AID 687008;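 active = mean inhibition over three repeats above a set limit taken from the earlier primary screen, cut at about 38% in these data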
# Numbers stand for hits; i = inactive; nt = no result shown.
SMILES,SRC1 inh,SRC3 inh,LRH-1 inv ag,Gli-Sufu block,NR2F2 inh,SRC2 inh,Gal4-VP16 ctr,NR2F2 inh conf
O=C(NCC(c1ccccc1)c1ccccc1)[C@H](Cc1c[nH]c2ccccc12)NC1(C(=O)NC2CCCCC2)CCC1,nt,nt,nt,nt,i,nt,nt,nt
COc1ccc2c(c1)CCCN2C(=O)C1CCCN(S(=O)(=O)c2ccc(C(C)(C)C)cc2)C1 (stereo not drawn),nt,nt,nt,nt,48,i,i,i
COc1ccc(CC(=O)Nc2ccc3c(c2)CCC3)cc1OC,i,i,i,i,50,i,i,i
COCCCNC(=O)C[C@H]1C[C@@]2(C(=O)OC)C(=C[C@H](C(C)(C)C)O[C@@H]2C)N(CCc2ccc(OC)c(OC)c2)C1=O,nt,nt,nt,nt,i,i,nt,nt
CCn1c(Cl)c(C=O)s/c1=N\S(=O)(=O)c1ccccc1,i,i,i,i,51,i,48,i
COc1ccccc1CCn1cnc(-c2ccc(F)cc2F)c1CC(C)C,nt,nt,nt,nt,i,i,nt,nt
CC(=O)N1CCN(c2ccc(N3CCN(C(C)=O)[C@@H](C)C3)c(C)c2)[C@@H](C)C1,nt,nt,nt,nt,i,i,nt,nt
O=C(OCc1ccccc1)N1CCC2CC1c1cc(NCCc3ccccc3)ccc12 (stereo not drawn),i,i,i,i,i,i,nt,nt
Cc1cc2nc(C3CCCN(C(=S)Nc4ccccc4)C3)[nH]c2cc1C (stereo not drawn),i,i,i,i,49,i,i,i
CCc1c(C)nc2ncnn2c1Nc1ccc(C)cc1,i,i,i,i,i,i,nt,nt
Nc1ccn([C@@H]2O[C@H](C(=O)N3CCN(CCO)CC3)[C@@H](O)[C@H]2O)c(=O)n1,nt,nt,nt,nt,i,i,nt,nt
CC[C@@]1(c2cccc(Cl)c2)C(=O)N(C(=O)OC(C)C)N1C(=O)OC(C)C,nt,nt,nt,nt,i,i,nt,nt
O=C(NNC(=O)c1cccc(S(=O)(=O)N2CCc3ccccc32)c1)c1ccccc1,i,i,i,i,40.9,i,i,i
N=c1c2c(-c3ccccc3)c(-c3ccccc3)n(Cc3ccco3)c2ncn1CCCO,i,i,i,i,i,i,nt,nt
COc1ccc(-c2c(Cc3ccccc3)nc(NC(=O)c3ccccc3)n2Cc2ccc(OC)cc2OC)cc1,nt,nt,nt,nt,i,i,nt,nt
O=C1C=CC2C3C(=O)N(c4ccccc4)C(=O)C3C1N2Cc1ccccc1 (stereo not drawn),i,i,i,i,60,75,17,i
C/C(=N\NC(=O)c1ccccn1)c1ccc(Cl)cc1,i,i,i,i,i,i,nt,nt
COc1ccc(OCC(=O)Nc2nnc(C)s2)cc1,i,i,i,i,i,i,nt,nt
CC(=O)CC[C@@H]1CC[C@]2(CCCN(S(C)(=O)=O)C2)O1,nt,nt,nt,nt,i,i,nt,nt
Cc1ccc(OCC(=O)N2CCc3ccccc3C2)cc1,i,i,i,i,i,i,nt,nt
Cc1ccc(S(=O)(=O)N2CCc3ccccc3CC2)cc1,i,i,i,i,66.4,i,i,50.3
N#Cc1ccc(-c2ccc(OCC(=O)Nc3cccnc3)cc2)cc1,i,i,i,i,47.0,53.3,i,i
COC(=O)C[C@@H]1CC[C@@H]2[C@@H](COc3ccc(NC(=O)Nc4ccccc4)cc3C(=O)N2C)O1,nt,nt,nt,nt,i,i,nt,nt
O=C(N[C@@H](Cc1cccnc1)C(=O)N1CCC[C@H]1C(=O)NCCc1ccccc1Cl)c1ccccc1,nt,nt,nt,nt,i,i,nt,nt
O=C1C(NC(=O)C(F)(F)Br)CCCCN1Cc1cccc(C(F)(F)F)c1 (stereo not drawn),nt,nt,nt,nt,i,i,nt,nt
SMILES,SRC1 inh,SRC3 inh,LRH-1 inv ag,Gli-Sufu block,NR2F2 inh,SRC2 inh,Gal4-VP16 ctr,NR2F2 inh conf
C=CC[n+]1c(-c2ccc(C)cc2)csc1Nc1ccc(NC(C)=O)cc1,i,i,i,i,52.4,84.5,82.7,81.2
CC1=CC2C(C(O)CC3(C)C2CC(C)C32OCOC23COCO3)C2(C)C/C(=C\O)C(=O)C=C12 (stereo not drawn),i,i,i,i,52,i,21,42
CCOc1ccc(OCCSc2nc3ccccc3[nH]2)cc1,i,i,i,i,i,i,nt,nt
C=CCN(c1ccccc1OC)S(=O)(=O)c1ccc(Cl)c(C(=O)Nc2ccc(N3CCOCC3)cc2)c1,i,i,i,i,42.5,i,i,i
CCn1ncc(C2=NOC(C(=O)Nc3ccc(C)cc3)C2)c1C (stereo not drawn),i,i,i,i,i,i,nt,nt
COc1ccc(NC(=O)CN(C)C(=O)c2cccc(S(=O)(=O)N3CCN(c4ccc(F)cc4)CC3)c2)cc1,i,i,i,i,46,i,i,i
Cn1c(=O)n(C)c2cc([N+](=O)[O-])c(N3CCN(C(=O)c4ccccc4Cl)CC3)cc21,i,i,i,i,45,i,i,i
Cc1ccc2c(c1)N(C)/C(=C/c1cccc[n+]1C)S2,i,i,i,81.9,57.1,i,i,42.5
CCN(CC(=O)NCc1cccs1)C(=O)/C=C/c1cccc(Br)c1,i,i,i,i,i,i,nt,nt
COc1ccc(CC(=O)Nc2cccc(SC)c2)cc1OC,i,i,i,i,40.8,i,16.7,38.5
O=c1c2ccccc2nc(/C=C/c2ccc([N+](=O)[O-])cc2)n1CCCO,i,i,i,i,i,i,nt,nt
COc1ccc(-c2nnc(SCC(=O)N/N=C\C=C/c3ccco3)n2-c2ccc(C)cc2)cc1,nt,nt,nt,nt,i,i,nt,nt
CCOc1ccc(-n2c(SCC(=O)Nc3ccc4c(c3)c3ccccc3n4CC)nnc2-c2cccnc2)cc1,nt,nt,nt,nt,i,i,nt,nt
COc1cc(OC)c2c(O)c3c(=O)cc(C)oc3c(-c3c(OC)cc4cc5c(c(O)c4c3O)C(=O)CC(C)(O)O5)c2c1 (stereo not drawn),nt,nt,nt,nt,i,i,nt,nt
CN1CCC(=C2c3ccccc3CCc3sccc32)CC1,i,i,i,i,nt,nt,nt,nt
COc1ccc(-c2sc3ccc(N4CCOCC4)cc3c2C#CCO)cc1,i,i,i,i,74,i,i,53
Cc1cc(N2CCN(S(=O)(=O)c3ccc(Cl)c(Cl)c3)CC2)c2ccccc2n1,i,i,i,i,i,i,nt,nt
Clc1ccc(CN2CCN(N=Cc3ccncc3)CC2)cc1,nt,nt,nt,nt,50,i,i,i
COC(=O)C1(C)CN(S(=O)(=O)c2ccc(C)cc2)c2cc(OC)ccc2C1=O (stereo not drawn),i,i,i,i,i,i,nt,nt
Cc1cc(CNC(=O)Cc2ccccc2)c2ccccc2n1,i,i,i,i,i,i,nt,nt
O=C(Nc1ccc(-c2nc3ccccc3s2)cc1)c1cc(-n2cnnc2)ccc1Cl,i,i,i,i,70,i,i,52
COc1cccc(N2CCN(C(=O)c3ccc(CSc4nc5ccncc5[nH]4)cc3)CC2)c1,i,i,i,i,42.0,i,i,i
